The whole screen tested about 360,000 compounds, of which about 11,000 (3.1%) were called active. About 2% were inconclusive and are not listed. Rule as the data show it: active = fluorescence intensity above about 16000; inconclusive = no clear call, values can overlap the other calls; inactive = below that. For the sample, actives were picked, then their nearest neighbours and some compounds at random.

We go through 58 compounds from PubChem BioAssay AID624483 (NMMLSC, 2012).

This assay is described as follows: counter-screen for toxin protease inhibitors: compound fluorescence, primary screen, artefact control for toxin protease inhibitor project, biochemical, multiplex microsphere, HTS (AID 624483). The settings on record: compound autofluorescence counterscreen, microsphere flow cytometry; hits give high values. Background: Counterscreens check selectivity or assay interference.
Take `Cc1cccc(NC(=O)CSc2nnc(CCNC(=O)OC(C)(C)C)o2)c1C`: the fluorescence intensity is 3990 (inactive).

On to `CCCN1Cc2cccc(C(=O)NCc3ccccc3)c2C1=O`, for which the fluorescence intensity is 16800 (active).

For the compound `O=C1c2ccccc2C(=O)N1CCCc1nc(-c2ccccc2)no1`, the fluorescence intensity is 21200 (active).

For the compound `COc1cccc(C(NC(C)=O)c2nc(-c3cnc4ccccc4c3)cs2)c1` (stereo not drawn), the fluorescence intensity was 3770 (inactive).

`COc1ccc(S(=O)(=O)NCc2ccc(C(=O)N(C)Cc3ccco3)cc2)cc1`: the fluorescence intensity is 10900 (inactive).

Turning to `COc1cccc(-c2cc3nc(NCCOc4ccccc4Cl)n(C)c(=O)c3s2)c1`, the fluorescence intensity is 3580 (inactive).

For `CC(=O)N1CCN(C(=O)c2cc(-c3ccc(C)o3)nc3ccccc23)CC1`, the fluorescence intensity is 7930 (inactive).

`CC(C)C[C@@H](N)c1nnc(SCC(=O)c2ccc(Cl)cc2)o1`: the fluorescence intensity was 9640 (inactive).

Regarding `CC(C)N(C(=O)CSc1nc(COc2ccccc2)nc2ccccc12)C(C)C`, the fluorescence intensity was 3830 (inactive).

On to `CCOC1=C2CN(S(=O)(=O)c3ccc(C)cc3)[C@H](c3cccs3)C[C@H]2[C@H]2C(=O)N(c3ccccc3)C(=O)[C@H]2C1`, for which the fluorescence intensity was 6240 (inactive).

`CCC(C)C(CO)NC(=O)/C=C/[C@H]1O[C@@H](n2cnc3c(NC(=O)c4ccccc4)ncnc32)[C@H](O)[C@@H]1O` (stereo partly drawn): the fluorescence intensity is 4240 (inactive).

As to `COc1ccc(-c2cnc3c(c2)C(=O)N([C@H](C)CO)C[C@@H](C)[C@H](CN(C)Cc2ccccc2)O3)cc1`, the fluorescence intensity was 3700 (inactive).

As for `Brc1ccc2nc(-c3ccccc3)c(Cc3ccccc3)n2c1`, the fluorescence intensity is 6060 (inactive).

Take `COc1ccc(-n2c(SCC(=O)Nc3ccc4c(c3)OCO4)nnc2C(C)N2CCCCC2)cc1` (stereo not drawn): the fluorescence intensity was 6740 (inactive).

As for `COc1ccc(CCNC(=O)Nc2ccc3c(c2)c(=O)n(C)n3C)cc1OC`, the fluorescence intensity is 3460 (inactive).

For `O=C(c1cc(COc2ccc(F)cc2F)on1)N1CCOCC1`, the fluorescence intensity was 6230 (inactive).

Regarding `CC(=O)Nc1ccc(NC(=O)c2ccc3c(c2)C(=O)N(c2ccccc2C)C3=O)cc1`, the fluorescence intensity is 3300 (inactive).

As to `Cc1noc(C)c1C(=O)Nc1ccccn1`, the fluorescence intensity was 22800 (active).

Take `COC(=O)c1ccc(NC(=O)CSc2nnc(C3CC3)n2C)cc1`: the fluorescence intensity is 5470 (inactive).

For the compound `CC(C)CCNC(=O)c1[nH]c(C(F)(F)F)nc1-c1ccccc1`, the fluorescence intensity is 5980 (inactive).

For `CCc1ccc2ncc(C(=O)c3ccccc3)c(N3CCOCC3)c2c1`, the fluorescence intensity was 6180 (inactive).

Regarding `COCc1cc(C)nc(SCC(=O)Nc2cccc(C)c2)c1C#N`, the fluorescence intensity was 4220 (inactive).

Turning to `CN1OC[C@@H]2CN(C(=O)c3cccnc3)[C@H](c3ccc(N4CCCCC4)cc3)C[C@@H]21`, the fluorescence intensity is 4430 (inactive).

Take `O=C(c1ccc2c(c1)OCCO2)C1CCN(S(=O)(=O)c2cccc(F)c2)CC1`: the fluorescence intensity is 17000 (active).

Regarding `COc1ccc(C(C)(NC(C)=O)c2nc(-c3ccc(S(C)(=O)=O)cc3)cs2)cc1` (stereo not drawn), the fluorescence intensity is 2940 (inactive).

Take `COCCOC1CCN(C(=O)c2ccc(OC)c(OC3CCN(C(C)C)CC3)c2)CC1`: the fluorescence intensity is 5660 (inactive).

On to `Cc1ccc(-c2nc3c(Cl)cc(C(F)(F)F)cn3c2Cc2cccc(Cl)c2)cc1`, for which the fluorescence intensity is 5350 (inactive).

Take `Cc1[nH]c2ccccc2c1C(=O)CN1CC(C)CC(C)C1` (stereo not drawn): the fluorescence intensity was 4370 (inactive).

Regarding `CN(Cc1ccc(C(F)(F)F)cc1)C(=O)[C@H]1O[C@@H](n2cnc3c(N)ncnc32)[C@H](O)[C@@H]1O`, the fluorescence intensity was 4210 (inactive).

Regarding `COc1ccc(NC(=O)C2(C)Cc3c(-c4ccc(C(N)=O)cc4)ccnc3O2)cc1` (stereo not drawn), the fluorescence intensity is 3540 (inactive).

With `COC(=O)c1ccc(C(=O)Nc2cc(Cl)ccc2Cl)cc1NC(=O)c1ccccc1C`, the fluorescence intensity was 23700 (active).

As for `O=S(=O)(NC1CCCCC1N1CCCCC1)c1ccc(Cl)cc1` (stereo not drawn), the fluorescence intensity was 5790 (inactive).

Turning to `COc1ccc(-c2cc(-c3ccc(N)cc3)nc(N)c2C#N)cc1OC`, the fluorescence intensity is 4760 (inactive).

As for `CCOC(=O)Cc1ncccc1C(=O)Nc1ccc(OC)cc1`, the fluorescence intensity was 3720 (inactive).

As to `C/C(=N\NS(=O)(=O)c1ccccc1)c1c(O)cc(C)oc1=O`, the fluorescence intensity was 5910 (inactive).

For `Cc1cc2c(cc1C)N1C(=O)c3cc4ccccc4cc3NC(=O)C1C(=O)N2` (stereo not drawn), the fluorescence intensity was 5850 (inactive).

In the case of `COc1ccc(NC(=O)COC(=O)C2COc3ccccc3O2)cc1` (stereo not drawn), the fluorescence intensity was 3930 (inactive).

For the compound `O=C(c1cccc(S(=O)(=O)N2CCOCC2)c1)N1CCOCC1`, the fluorescence intensity was 25300 (active).

Turning to `CC(=O)NC(c1ccccc1)c1nc(-c2cccc(C(C)C)c2)cs1` (stereo not drawn), the fluorescence intensity was 3400 (inactive).

For the compound `Cc1ccc(Oc2ccc3c(c2)C(=O)N(c2cccc4cccnc24)C3=O)cc1`, the fluorescence intensity was 21000 (active).

Turning to `CCCN(CCC)c1nc2c(C)cccn2c(=O)c1/C=C1/SC(=S)N(Cc2ccco2)C1=O`, the fluorescence intensity was 25600 (active).

`COc1ccccc1CNS(=O)(=O)c1ccc(C)cc1`: the fluorescence intensity was 3200 (inactive).

For the compound `COc1cccc(NC(=O)N2CCCC2C(=O)NC2CCCCC2)c1` (stereo not drawn), the fluorescence intensity was 6160 (inactive).

For `CC(=O)N1Cc2cc(C(=O)NCc3cccc(F)c3)nc(-c3cccc(C4=CCCCC4)c3)c2[C@H]1CCO`, the fluorescence intensity is 5630 (inactive).

For `Cc1ccc(S(=O)(=O)N2CCC(C(=O)OCC(=O)N3CC(=O)Nc4ccccc43)CC2)cc1`, the fluorescence intensity is 23100 (active).

For `CC(=O)Nc1ccc(NC(=O)C2CCCN(S(=O)(=O)c3ccc(Cl)cc3)C2)cc1` (stereo not drawn), the fluorescence intensity was 5830 (inactive).

Take `Cc1ccccc1/[N+]([O-])=C/c1ccncc1`: the fluorescence intensity is 3600 (inactive).

As to `COc1ccc(-c2cc(C(=O)N3CCN(c4ccc(F)cc4)CC3)no2)cc1`, the fluorescence intensity is 6330 (inactive).

Take `O=C(Nc1ccc(-c2nnc(-c3ccccc3)o2)cc1)C1CCCO1` (stereo not drawn): the fluorescence intensity was 23500 (active).

Turning to `O=CN1CCN(C(=O)c2ccc3c(c2)OCO3)CC1`, the fluorescence intensity was 6220 (inactive).

On to `O=C(O)c1ccc(F)c(S(=O)(=O)Nc2ccccc2)c1`, for which the fluorescence intensity was 9990 (inactive).

Turning to `CCOC(=O)C1=CCC2C(=O)N(Cc3ccccc3)C(=O)C12` (stereo not drawn), the fluorescence intensity is 4910 (inactive).

`CCCCn1nc(C(=O)N2CCc3ccccc32)c2ccccc2c1=O`: the fluorescence intensity is 23400 (active).

For `COC(=O)c1ccccc1NS(=O)(=O)c1ccc2[nH]c(=O)[nH]c2c1`, the fluorescence intensity is 2520 (inactive).

For the compound `O=C(O)Cc1ccc(NC(=O)C2CCCCC2C(=O)O)cc1` (stereo not drawn), the fluorescence intensity was 4130 (inactive).

With `O=C(O)CN(Cc1ccco1)S(=O)(=O)c1ccccc1`, the fluorescence intensity is 3010 (inactive).

As for `Cc1cccc(-c2cnc(C(O)c3ccc4ccccc4c3)[nH]2)c1` (stereo not drawn), the fluorescence intensity was 3610 (inactive).

As to `COc1cc(/C=C(/NC(=O)c2ccccc2)C(=O)Nc2cccc(O)c2)c([N+](=O)[O-])cc1OC`, the fluorescence intensity was 11300 (inactive).
